Structures can show the parent of a compound that is named as a salt. A number with no mark means an inactive call.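 How the source made its calls: for the amine columns active = adjusted P below 0.05 in both replicates with a change the same way and a mean fold change under 0.8 or over 1.25; inactive = the rest.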

In the first assay the test system is Klebsiella aerogenes DSM 30053. Briefly: fold change of Histamine concentration vs plate DMSO controls (fold change (ratio)); higher = more amine produced, active = hit call of the paper (significant change in both replicates, either direction). The settings on record: incubation time: 27 h, anaerobic, 37 °C. The method, boiled down: (§1)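 Extracts of whole anaerobic mGAM cultures were analysed for amines by LC–triple-quadrupole MS with dynamic MRM and external calibration curves, with drift corrected within batch. Four gut strains were grown at 37 °C for 27 h in 80 µL wells with compounds at 20 µM final, sweeteners at 50 µM final. Each value expresses fold change over plate DMSO controls. The average of 2 biological replicates is shown.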
Take `CCc1cccc(CC)c1NC(=O)CN(CC(=O)O)CC(=O)O` [Etifenin] (20 µM): the “fold change of Histamine concentration” value is 0.925.
For `CC(Cc1cccc(C(F)(F)F)c1)NCCOC(=O)c1ccccc1` (stereo not drawn) [Benfluorex] (20 µM), the “fold change of Histamine concentration” value is 1.02.
Consider `Cn1c(=O)c2c(ncn2C)n(C)c1=O` [Caffeine] (20 µM), for which the “fold change of Histamine concentration” value is 1.07.
For the molecule `O=c1[nH]c(=O)n([C@H]2C[C@H](O)[C@@H](CO)O2)cc1C(F)(F)F` [Trifluridine] (20 µM), the “fold change of Histamine concentration” value is 1.09.
On to `CCOC(=O)NNc1nncc2ccccc12` [Todralazine hydrochloride] (20 µM), for which the “fold change of Histamine concentration” value was 0.967.

For a further assay, the system named is Clostridium sporogenes DSM 1664. Description: fold change of Tryptamine concentration vs plate DMSO controls (fold change (ratio)); higher = more amine produced, active = hit call of the paper (significant change in both replicates, either direction). The settings on record: incubation time: 27 h, anaerobic, 37 °C. Summed up: as §1
Turning to `CC(N)(Cc1ccc(O)c(O)c1)C(=O)O` (stereo not drawn) [(L) Methyldopa] (20 µM), the “fold change of Tryptamine concentration” value was 1.
For `CN[C@@H]1[C@H](O[C@H]2[C@H](O[C@H]3[C@H](O)[C@@H](O)[C@H](N=C(N)N)[C@@H](O)[C@@H]3N=C(N)N)O[C@@H](C)[C@]2(O)C=O)O[C@@H](CO)[C@H](O)[C@H]1O` [Streptomycin sulfate] (20 µM), the “fold change of Tryptamine concentration” value was 1.12.
On the same count and under the same terms, with `CCOC(=O)c1ccc(OC(=O)CCCCCNC(=N)N)cc1` [Gabexate mesilate] (20 µM) the figure was 0.953.
As for `NS(=O)(=O)c1cc(C(=O)O)c(NCc2ccco2)cc1Cl` [Furosemide] (20 µM), the “fold change of Tryptamine concentration” value was 0.964.
Turning to `CC(C)(Oc1ccc(Cl)cc1)C(=O)O` [Clofibric acid] (20 µM), the “fold change of Tryptamine concentration” value is 0.982.
For the molecule `Cc1ccc(C(C)NC(=O)[C@@H](NC(=O)OC(C)C)C(C)C)cc1` (stereo partly drawn) (20 µM), the “fold change of Tryptamine concentration” value is 1.02.
Regarding `COC(c1ccccc1)(c1ccccc1)[C@H](Oc1nc(C)cc(C)n1)C(=O)O` [Ambrisentan] (20 µM), the “fold change of Tryptamine concentration” value is 1.01.
Turning to `CN1CCN(CCCN2c3ccccc3Sc3ccc(C(F)(F)F)cc32)CC1` [Trifluoperazine dihydrochloride] (20 µM), the “fold change of Tryptamine concentration” value is 1.06.
As for `C[N+](C)(CCOc1ccccc1)Cc1ccccc1.O=C([O-])c1cc2ccccc2cc1O` [Bephenium hydroxynaphthoate] (20 µM), the “fold change of Tryptamine concentration” value is 1.16.
In the case of `c1ccc2cc3c(ccc4ccccc43)cc2c1` [Benz[a]anthracene] (20 µM), the “fold change of Tryptamine concentration” value is 1.17.
On to `C[C@H]1C[C@H]2[C@@H]3CCC4=CC(=O)C=C[C@]4(C)[C@@]3(F)[C@@H](O)C[C@]2(C)[C@@]1(O)C(=O)CO` [Betamethasone] (20 µM), for which the “fold change of Tryptamine concentration” value was 0.979.
Same read-out and setting: with `NC[C@H]1O[C@H](O[C@H]2[C@H](O[C@@H]3O[C@H](CO)[C@@H](O)[C@H]3O)[C@@H](O)[C@H](N)C[C@@H]2N)[C@H](N)[C@@H](O)[C@@H]1O` [Ribostamycin sulfate salt] (20 µM) the figure was 1.02.
In the case of `CCOC(=O)C1=C[C@]2(CC)CCCN3CCc4c(n1c1ccccc41)[C@@H]32` [Vinpocetine] (20 µM), the “fold change of Tryptamine concentration” value is 0.964.
As to `CCOC1O[C@H]([C@@H](COCc2ccccc2)OCc2ccccc2)[C@H](OCc2ccccc2)[C@H]1O` (stereo partly drawn) [Tribenoside] (20 µM), the “fold change of Tryptamine concentration” value is 0.969.
Still for that read-out and setting: for `NCCCC[C@H](N[C@@H](CCc1ccccc1)C(=O)O)C(=O)N1CCC[C@H]1C(=O)O` [Lisinopril] (20 µM) the value was 0.958.
The same measure, in the same setting: for `CC(C)(C)NC[C@H](O)c1ccc(O)c(CO)c1` [Levalbuterol hydrochloride] (20 µM) the value was 0.99.
With `O=C(CCCl)NCc1ccccc1` [Beclamide] (20 µM), the “fold change of Tryptamine concentration” value was 1.02.
For `Cc1onc(-c2ccccc2Cl)c1C(=O)N[C@@H]1C(=O)N2[C@@H]1SC(C)(C)[C@@H]2C(=O)O` [Cloxacillin sodium salt] (20 µM), the “fold change of Tryptamine concentration” value was 0.0211 (active).
As for `CCN1CCCC1CNC(=O)c1cc(S(N)(=O)=O)ccc1OC` (stereo not drawn) [Sulpiride] (20 µM), the “fold change of Tryptamine concentration” value was 0.949.
Same read-out and setting: with `CCOc1ccc(NC(N)=O)cc1` [(4-Ethoxyphenyl)urea] (50 µM) the figure was 0.979; with `O=C1OC(CN2CCOCC2)CN1/N=C/c1ccc([N+](=O)[O-])o1` (stereo not drawn) [Furaltadone hydrochloride] (20 µM), 0.89; with `Cc1cc(N)c2ccccc2[n+]1CCCCCCCCCC[n+]1c(C)cc(N)c2ccccc21` [Dequalinium dichloride] (20 µM), 0.951.
`Cc1ccc(C(=O)c2ccc(CC(=O)O)n2C)cc1` [Tolmetin sodium salt dihydrate] (20 µM): the “fold change of Tryptamine concentration” value is 1.

(Values after the supplement of paper PMC12494721.)
